# Compounds with a hit are over-represented: about 0.71% of the library has one in this group of screens.
# Epigenetic reg: regulators of epigenetic silencing causing reporter derepression in mouse cells | AID 1865 | murine LDR cells, GFP reporter derepression, 30 h | Potency, µM (titrated, usually from 53.9 µM), without a hit: at the top dose GFP activation, actives largely listed as activators | 280,000 compounds, 0.2% hits; note: potency is the fitted concentration of half-maximal effect; % of control where 0% means no effect; nearly all actives have a fitted effect of over 60% in size
#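 Readout is the number of GFP-expressing murine LDR cells, counted by cytometry following washing. Cells were treated with compound for 30 h at 37 C; the stably integrated CMV-GFP locus is normally silent.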
# CBFb RUNX1 block: CBF-beta/RUNX1 interaction disruption; Q01196+Q13951; 230,000 tested, under 10 active; AlphaScreen CBFb-His/RUNX1-biotin binding, biochemical; Potency, µM (doses to about 59.8 µM), for inactives: top-dose activity, negative = inhibition, actives largely listed as inhibitors; note: % of control where 0% means no effect
#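 Interaction loss through any mechanism counts as activity. Pre-formed complex of His-CBF-beta and biotin-RUNX1 (30 nM apiece) is incubated with compound 15 min, then with 50 ng nickel and 50 ng streptavidin beads for 90 min before AlphaScreen detection.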
# GoLoco inh red: RGS12 GoLoco-Gai1 interaction inhibition. Potency, µM (series often up to 61.6 µM), without a hit: at the top dose activity, negative = inhibition, hits mostly inhibitors. 230,000 compounds, 0.44% hits. Gai1:RGS12 GoLoco peptide FP, rhodamine, 10 min. P63096. AID 880; active = well fitted inhibition curve with a large enough effect, not every such curve was filed as active; inactive = no such curve, though single readings can be large or run the other way; note: potency is the fitted concentration of half-maximal effect; % is set by controls: 0 for no effect and ±100 for the full control effect; nearly all actives have a fitted effect of over 30% in size
# TRb SRC2 PPI: disrupts binding of human TR beta to SRC2; P10828; TRbeta-SRC2 peptide binding, fluorescence polarization; receptor liganded with 1 µM T3; Potency, µM (titrated, usually from 106 µM), inactives show at the top dose activity change, negative = inhibition, usual class: inhibitors; 280,000 compounds, 0.065% hits; AID 1469;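 note: potency is the fitted concentration of half-maximal effect; plate controls were bound peptide for no effect and peptide without receptor for full effect; nearly all actives have a fitted effect of over 50% in size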
# Target sequence (P10828 whole entry, looked up): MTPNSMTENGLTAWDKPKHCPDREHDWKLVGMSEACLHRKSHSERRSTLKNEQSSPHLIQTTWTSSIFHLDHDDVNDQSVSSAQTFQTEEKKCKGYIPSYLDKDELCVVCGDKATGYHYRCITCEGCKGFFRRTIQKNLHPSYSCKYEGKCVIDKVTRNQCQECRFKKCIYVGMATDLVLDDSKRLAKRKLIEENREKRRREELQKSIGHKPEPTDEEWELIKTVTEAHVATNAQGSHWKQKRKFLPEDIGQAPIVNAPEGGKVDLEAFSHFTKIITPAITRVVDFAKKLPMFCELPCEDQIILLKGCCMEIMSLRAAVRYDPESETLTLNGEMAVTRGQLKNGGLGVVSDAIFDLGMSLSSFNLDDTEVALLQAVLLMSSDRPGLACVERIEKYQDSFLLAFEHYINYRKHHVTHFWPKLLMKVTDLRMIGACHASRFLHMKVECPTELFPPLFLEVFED
#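 TRb LBD 0.6 uM + Texas Red SRC2 peptide 20 nM, 1 uM T3, Tris buffer w/ 5% DMSO; compound pinned, 5 h RT; FP read ex 555/em 632; normalized to unbound and bound controls.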
# TR SRC2 fluor cs: alters Texas Red total fluorescence, flagging assay interference; 280,000 compounds, 0.29% hits; Potency, µM (titrated, usually from 106 µM), inactives show top-dose fluorescence change, negative = quenching; TRb/SRC2 Texas Red total fluorescence interference; active = well fitted curve in either direction with a large enough effect; inconclusive = small, poorly fitted or top-dose-only effect; note: potency is the fitted concentration of half-maximal effect; % is set by controls: 0 for no effect and ±100 for the full control effect
#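 Human TRβ ligand-binding domain (0.6 uM) and Texas Red SRC2 peptide (20 nM) in Tris buffer with 1 uM T3 and 5% DMSO were incubated with pinned compound for 5 hr at ambient temperature. Total fluorescence was computed as S + 2P (555/632 nm).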
# Starred values were filed as active, the others as inactive; ? = inconclusive; / = no result shown; ! = a repeat was not active; [ ] = another dose, or the depositor's remark. Unless noted, calls come from the whole dose curve; as a rule, active = well fitted curve in the direction sought with a large enough effect; inconclusive = small, poorly fitted or top-dose-only effect, or another doubt; inactive = no such curve, though single readings can be large; an effect the other way counts as inactive or inconclusive.
SMILES,Epigenetic reg,CBFb RUNX1 block,GoLoco inh red,TRb SRC2 PPI,TR SRC2 fluor cs
O=S1(=O)N[C@H]2CC[C@@H]3NS(=O)(=O)N[C@H]4CC[C@H](N1)N4S(=O)(=O)N23,/,/,1.9%[14.2 µM],/,/
O=C1C=CC2=C3c4cc(O)c(O)cc4CC3(O)COC2=C1O (centres undefined),-0.3%,?,2.51µM*,6.2%,?
O=C(OCCN1C(=O)c2cccc3c(N4CCOCC4)ccc(c23)C1=O)c1ccc(Cl)cc1Cl,?,?,17.8%,-19.4%,11.7%
CC1(C)C(=O)N(Br)C(=O)N1Cl,/,/,/,1.3%[201 µM],-2.1%[201 µM]
CC1=CC(C)(C)N2C(=O)C(=Nc3ccc(O)cc3)c3cccc1c32,?,?,-19.3%,35.5µM*,3.0%
COc1cc(O)c2c(c1)oc(=O)c1c3cc(O)c(O)cc3oc21,/,?,/,?,35.5µM*[quencher]
COC(=O)N/N=C/c1cc(N=Nc2ccccc2Cl)ccc1O,0.8%,-14.3%,1.2%,?,39.8µM*[quencher]
Cc1ccc2c(CC(=O)N(Cc3ccc(Cl)cc3)Cc3ccco3)coc2c1,3.7%,/,/,-16.7%[53 µM],1.12µM*[quencher]
CCC1(CC)C(=O)C2=C3C1[C@H](C(=O)OC)CC(C(=O)OC)C[C@H]3n1c(=O)n(-c3ccccc3)c(=O)n1[C@H]2C (some centres undefined),/,17.4%,/,?,44.7µM*[fluorescent]
CC(=O)Nc1ccc2c(c1)C(C)(C)C(C)N2C (centres undefined),-5.3%,1.1%,176.9%,?,39.8µM*[fluorescent]
O=[N+]([O-])c1ccc(Cl)c2c1C1C=CCC1C(c1ccccn1)N2 (centres undefined),3.4%,/,-1.6%,8.8%[53 µM],-8.0%[53 µM]
Cc1ccc(C2=NN(S(C)(=O)=O)C(c3cccs3)C2)cc1 (centres undefined),0.8%,-0.3%,9.7%,8.4%,2.0%
CCc1ccc(NC(=O)C(=O)NCC(c2cccnc2)N2CCN(c3ccc(F)cc3)CC2)cc1 (centres undefined),-2.2%,/,/,-17.5%,100µM*[quencher]
CCCCCCCCCCCCO,/,/,/,3.5%[201 µM],-2.8%[201 µM]
CC(=O)c1cccc(NC(=O)/C=C/c2ccc([N+](=O)[O-])s2)c1,3.98µM*,4.3%,2.9%,-3.2%,-3.8%
Cc1n[nH]c(C)c1N1C(=O)c2cccc3c(N4CCCCCC4)ccc(c23)C1=O,56.8%,19.9%,20µM*,-9.2%,2.6%
O=C1C(=Cc2cccn2-c2ccccc2)C(=O)c2ccccc21,11.2µM*,-9.7%,-5.9%,-12.2%,-2.2%
O=C1S/C(=C\c2ccc(N3CCOCC3)o2)C(=O)N1Cc1ccc(F)cc1,3.55µM*,0.8%,14.4%,-1.5%,5.3%
COc1cc(/C=C2\COC/C(=C\c3ccc(O)c(OC)c3)C2=O)ccc1O,1.1%,3.8%,7.3%,-7.2%,-9.8%
Cc1ccc(CSc2nc3c(c(=O)[nH]2)C(c2cccc(F)c2F)CC(=O)N3)cc1 (centres undefined),-4.3%,/,/,?,8.91µM*[quencher]
COc1ccc2[nH]cc(CCNc3ncncc3-c3ccccc3C(F)(F)F)c2c1,/,/,2.7%,/,/
CCc1ccc(NC(=O)C(=O)NCC(c2cccnc2)N2CCN(C)CC2)cc1 (centres undefined),11.3%,/,/,-20.3%,-82.4%
O=C1N/C(=C/c2cccs2)C(=O)N1Cc1ccccc1F,0.8%,5.2%,18.0%,4.1%,2.0%
CC1(C)[C@@H](C=C(Cl)Cl)[C@@H]1C(=O)OCc1cccc(Oc2ccccc2)c1,/,/,/,-0.7%[201 µM],-0.4%[201 µM]
CO[C@@H]1COC(=O)[C@H](C)NC(=O)C/C=C\[C@@H](C)[C@@H](NS(=O)(=O)c2ccc(C)cc2)COC(=O)C/C=C\[C@@H]1C,0.0%[10.1 µM],16.3%[13.1 µM],/,1.2%[11.2 µM],-3.0%[11.2 µM]
SMILES,Epigenetic reg,CBFb RUNX1 block,GoLoco inh red,TRb SRC2 PPI,TR SRC2 fluor cs
CN(C)CCCNc1cc(O)c2c(c1O)C(=O)c1ccccc1C2=O,/,/,3.55µM*,/,/
CC(C)C[C@H](NC(=O)CNC(=O)[C@H](CCC(N)=O)NC(=O)[C@H](CC(C)C)NC(=O)[C@H](CC(C)C)NC(=O)[C@H](CCCNC(=N)N)NC(=O)[C@H](CCC(N)=O)NC(=O)[C@H](CC(C)C)NC(=O)[C@H](CCCNC(=N)N)NC(=O)[C@H](C)NC(=O)CNC(=O)[C@H](CCC(=O)O)NC(=O)[C@H](CCCNC(=N)N)NC(=O)[C@H](CC(C)C)NC(=O)[C@H](CCCNC(=N)N)NC(=O)[C@H](CO)NC(=O)[C@H](CC(C)C)NC(=O)[C@H](CCC(=O)O)NC(=O)[C@H](CO)NC(=O)[C@@H](NC(=O)[C@H](Cc1ccccc1)NC(=O)[C@@H](NC(=O)CNC(=O)[C@H](CC(=O)O)NC(=O)[C@H](CO)NC(=O)[C@@H](N)Cc1cnc[nH]1)[C@@H](C)O)[C@@H](C)O)C(=O)N[C@H](C(N)=O)C(C)C,/,20.0%,/,0.0%,-4.9%
CNC(=O)c1c(NC(=O)c2ccc(S(=O)(=O)N3CCCc4ccccc43)cc2)sc2c1CCN(C)C2,22.4µM*,-2.7%,12.6%,4.6%,2.2%
CCCCN1C(=O)/C(=C/C=C2/CC(C)(C)CN2C)SC1=S,14.1µM*,?,22.2%,-9.7%,2.2%
Cc1ccccc1NC(=O)CCc1c(C)nc2c(c1C)c(=O)n(C)c(=O)n2C,0.8%,/,/,-5.8%,-3.4%
O=C1/C(=C/c2ccncc2)SC(=S)N1Cc1ccccc1,15.8µM*,-15.1%,8.1%,4.2%,0.5%
Cc1nc(COC(=O)c2cc(O)c3ccccc3c2O)cs1,-1.4%,-2.0%,25.1µM*,1.0%,-7.9%
O=C1NC(=S)S/C1=C/c1ccc(N2CCOCC2)o1,-1.9%,-17.3%,-0.3%,1.5%,0.5%
C[C@H]1Cc2c(COc3ccccc3)nc3c(c2CO1)CN(C(=O)c1cccnc1)CC3,/,3.7%[13.1 µM],4.3%[14.2 µM],3.9%[11.2 µM],-6.7%[11.2 µM]
Cc1ccc(CN2CCN(/N=C/c3ccc(C(=O)O)cc3)CC2)cc1,0.0%,-1.4%,-10.0%,-6.0%,0.0631µM*[quencher]
COc1ccc(NC(=O)CN(Cc2ccccc2)S(=O)(=O)c2ccc(C)cc2)cc1Cl,-0.8%,/,/,-10.7%,6.31µM*[quencher]
CC[n+]1c(/C=C/Nc2ccccc2)sc2ccccc21,-1.0%,-0.8%,221.6%,?,44.7µM*[fluorescent]
O=C1c2cccc3c(N4CCCCC4)ccc(c23)C(=O)N1CCO,15.7%,16.4%,16.6%,-2.7%,-1.7%
CCOC(=O)CC(C(=O)OCC)C1CCCCC1=O (centres undefined),0.0%,-10.3%,-4.5%,9.2%,0.9%
CC(=O)/C(C[N+]1(C)CCCCC1)=N\O,0.0%,9.6%,3.16µM*,-7.0%,0.1%
O=C1c2ccccc2C(=O)c2c(O)c(O)cc(O)c21,0.4%,/,6.7%,-16.5%,-21.4%
Cc1ccc(S(=O)(=O)NCc2ccc3c(c2)cc(C)n3C)cc1,-0.8%,-9.1%,-9.4%,?,44.7µM*[fluorescent]
CSCC[C@H](NC(=O)[C@H](CC(C)C)NC(=O)[C@H](Cc1c[nH]c2ccccc12)NC(=O)[C@H](CCC(N)=O)NC(=O)[C@@H](NC(=O)[C@H](Cc1ccccc1)NC(=O)[C@H](CC(=O)O)NC(=O)[C@H](CCC(N)=O)NC(=O)[C@H](C)NC(=O)[C@H](CCCNC(=N)N)NC(=O)[C@H](CCCNC(=N)N)NC(=O)[C@H](CO)NC(=O)[C@H](CC(=O)O)NC(=O)[C@H](CC(C)C)NC(=O)[C@H](Cc1ccc(O)cc1)NC(=O)[C@H](CCCCN)NC(=O)[C@H](CO)NC(=O)[C@H](Cc1ccc(O)cc1)NC(=O)[C@H](CC(=O)O)NC(=O)[C@H](CO)NC(=O)[C@@H](NC(=O)[C@H](Cc1ccccc1)NC(=O)[C@@H](NC(=O)CNC(=O)[C@H](CCC(N)=O)NC(=O)[C@H](CO)NC(=O)[C@@H](N)Cc1cnc[nH]1)[C@@H](C)O)[C@@H](C)O)C(C)C)C(=O)N[C@@H](CC(N)=O)C(=O)N[C@H](C(=O)O)[C@@H](C)O,/,11.6%,/,1.3%,0.9%
